Screening results from PubChem BioAssay.
Most compounds without a hit are left out; they make up all but 2.9% or so of the library.
CRFR2-BP ag: agonists of CRF-BP/CRF-R2 complex, primary screen, cell-based, HEK293, calcium dye fluorescence, uHTS; activation, % at 13.2 µM; 0.46% of 350,000 active; CRF-binding protein / CRF receptor 2 complex (human); calcium dye fluorescence (FLIPR); percent of saturating CRF peptide response; AID 588473, 2011;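 active = activation of at least 50%, plus an integration ratio under a set limit after plate pattern correction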;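 note: plate controls were neutral control wells without compound for no effect and CRF at EC100 for full effect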
ABCB6 inh MLPCN: ABCB6 transporter inhibitors, primary screen, K562-ABCB6 cells, flow cytometry, MLPCN library; 0.19% of 360,000 active; AID 602162, 2011; K562-ABCB6 porphyrin accumulation, 1 h; stronger effect = lower value; ATP-binding cassette sub-family B member 6 (Homo sapiens), Q9NP58; fluorescence ratio to DMSO, % at 10 µM;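 active = fluorescence ratio to DMSO below 75%, the collection mean minus 3 SD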;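 note: signal is porphyrin accumulated inside mitochondria; 100% equals median channel fluorescence of DMSO control wells; lower ratio means ABCB6 inhibition with less porphyrin fluorescence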
Target sequence (Q9NP58 whole entry, looked up): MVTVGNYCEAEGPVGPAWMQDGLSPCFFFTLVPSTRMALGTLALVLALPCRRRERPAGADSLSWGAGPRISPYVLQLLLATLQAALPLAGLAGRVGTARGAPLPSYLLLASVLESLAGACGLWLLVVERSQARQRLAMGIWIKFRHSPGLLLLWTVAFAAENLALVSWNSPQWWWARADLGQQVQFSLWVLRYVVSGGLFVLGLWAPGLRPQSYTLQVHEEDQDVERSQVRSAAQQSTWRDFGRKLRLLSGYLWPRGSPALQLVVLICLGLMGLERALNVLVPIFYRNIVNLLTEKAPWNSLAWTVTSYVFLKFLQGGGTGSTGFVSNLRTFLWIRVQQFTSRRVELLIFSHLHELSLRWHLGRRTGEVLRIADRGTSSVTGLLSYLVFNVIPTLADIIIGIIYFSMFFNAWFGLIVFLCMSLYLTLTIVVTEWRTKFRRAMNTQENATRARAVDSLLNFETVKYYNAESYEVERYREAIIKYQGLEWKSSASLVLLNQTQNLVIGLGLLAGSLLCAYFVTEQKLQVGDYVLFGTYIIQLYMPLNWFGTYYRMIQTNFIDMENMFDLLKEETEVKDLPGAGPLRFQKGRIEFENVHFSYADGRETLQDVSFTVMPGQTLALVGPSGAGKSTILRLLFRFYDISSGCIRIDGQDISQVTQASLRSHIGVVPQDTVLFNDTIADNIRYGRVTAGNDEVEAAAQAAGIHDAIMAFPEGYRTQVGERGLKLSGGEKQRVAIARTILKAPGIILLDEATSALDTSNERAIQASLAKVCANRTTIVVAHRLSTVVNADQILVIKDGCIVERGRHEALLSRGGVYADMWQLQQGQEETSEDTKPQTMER
MEKK2mut PB1 HTS: MEK5 binding signal on mutant MEKK2 PB1, primary screen, biochemical, multiplex bead flow cytometry, Alexa488-MEK5 | Alexa488-MEK5 binding to MEKK2 mutant | percent response, % at 10 µM | 0.35% of 290,000 active | AID 1530, 2009; in the data active = percent response above about 24%, passing the limit was not always enough
MEKK2wt PB1 HTS: modulators of MEK5 binding to wildtype MEKK2, primary screen, biochemical, multiplex bead flow cytometry, Alexa488-MEK5; Mitogen-activated protein kinase kinase kinase 2 (Homo sapiens), Q9Y2U5; Alexa488-MEK5 binding to MEKK2 WT; actives lie on both sides; binding response (% of control), % at 10 µM; 1.1% of 290,000 active; AID 1531, 2009; in the data active = binding response below about 67% or above about 130%
MEKK3 PB1 HTS: modulators of MEKK3-MEK5 PB1 binding, primary screen, biochemical, wildtype MEKK3, multiplex bead flow cytometry, Alexa488-MEK5; Mitogen-activated protein kinase kinase kinase 3 (Homo sapiens), Q99759; AID 1529, 2009; binding response (% of control), % at 10 µM; 1.4% of 290,000 active; bead-based flow cytometry, Alexa488-MEK5 binding to MEKK3; actives lie on both sides; 0 = blocked by unlabeled MEK5, 100 = vehicle;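 active = binding response more than 3 SD above or below the average of its plate-row segment, actives on both sides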;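 note: Alexa488 bead fluorescence after subtracting the streptavidin-only scavenger bead signal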
CRFBP-R2 block: antagonists of CRF-BP/CRF-R2 complex, primary screen, cell-based, HEK293, calcium dye fluorescence, uHTS | 0.59% of 350,000 active | AID 588475, 2011 | CRF-induced calcium fluorescence | inhibition, % at 11.8 µM;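 active = inhibition of the ligand-induced calcium signal above about 50% at the single tested concentration, limit read from the data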
MEKK2wt confirm: modulators of MEK5 binding to wildtype MEKK2, confirmation, biochemical, single concentration, multiplex bead flow cytometry; shares compounds with MEKK3 PB1 HTS; Alexa488-MEK5 binding to MEKK2 WT; actives lie on both sides; 2.4% of 5,900 active; binding response (% of control), % at 10 µM; in the data active = binding response below about 16% or above about 210%; inactive = in between
MEKK2mut confirm: mutant MEKK2 PB1-MEK5 binding signal retest – biochemical, single concentration, multiplex bead flow cytometry, confirmation. shares compounds with MEKK3 PB1 HTS. Alexa488-MEK5 binding to MEKK2 mutant. percent response, % at 10 µM. 2% of 5,900 active. AID 1893, 2009; in the data active = percent response mostly above about 71%, no sharp cut-off; inactive = mostly below about 38%;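 note: higher means compound restores mutant binding toward wildtype level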
MEKK3-MEK5 inh: MEKK3 wild-type PB1 binding to MEK5, inhibitors, confirmation, biochemical, bead multiplex flow cytometry, single concentration, wildtype; shares compounds with MEKK3 PB1 HTS; Alexa488-MEK5 binding to MEKK3; stronger effect = lower value; binding response (% of control), % at 10 µM; 1.8% of 5,900 active; AID 1894, 2009;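 active = binding response below 72% of control, or above a set upper limit, though filed actives all read lower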;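 note: 100% = DMSO only wells and 0% = binding blocked by excess unlabeled MEK5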
Numbers without * were called inactive; [ ] = remark or other dose.

What do the screens show for `COc1cccc(-c2cc(C(=O)Nc3c(C)nn(Cc4ccccc4)c3C)no2)c1`?
CRFR2-BP ag: -2.9; ABCB6 inh MLPCN: 95.0; MEKK2mut PB1 HTS: 4.0; MEKK2wt PB1 HTS: 99.0; MEKK3 PB1 HTS: 101.0; CRFBP-R2 block: 16.1

Results for Cc1[nH]c(C(=O)N/N=C/c2ccc(C(=O)O)cc2)c(C)c1C(=O)N/N=C/c1ccc(C(=O)O)cc1 ?
CRFR2-BP ag: -0.2; ABCB6 inh MLPCN: 93.0; MEKK2mut PB1 HTS: -1.0; MEKK2wt PB1 HTS: 101.0; MEKK3 PB1 HTS: 110.0; CRFBP-R2 block: -0.2

How did COCCN1CCN(Cc2cn(C)nc2-c2ccc(Oc3ccccc3)cc2)CC1 do in these assays?
CRFR2-BP ag: -0.8; ABCB6 inh MLPCN: 98.0; MEKK2mut PB1 HTS: -1.0; MEKK2wt PB1 HTS: 104.0; MEKK3 PB1 HTS: 99.0; CRFBP-R2 block: 2.6

What do the screens show for `O=C(O)c1cc(NC(=O)c2ccc(Cl)c([N+](=O)[O-])c2)cc(C(=O)O)c1`?
CRFR2-BP ag: 0.1; ABCB6 inh MLPCN: 102.0; MEKK2mut PB1 HTS: -1.0; MEKK2wt PB1 HTS: 101.0; MEKK3 PB1 HTS: 98.0; CRFBP-R2 block: 2.2

How did O=C(NCCCN1CCOCC1)c1cc(Cl)ccc1Cl do in these assays?
CRFR2-BP ag: -1.0; ABCB6 inh MLPCN: 98.0; MEKK2mut PB1 HTS: 2.0; MEKK2wt PB1 HTS: 105.0; MEKK3 PB1 HTS: 104.0; CRFBP-R2 block: 12.5

What do the screens show for `Nc1nnn(CC(=O)N/N=C/c2ccncc2)n1`?
CRFR2-BP ag: 0.0; ABCB6 inh MLPCN: 101.0; MEKK2mut PB1 HTS: 25.0; MEKK2wt PB1 HTS: 120.0; MEKK3 PB1 HTS: 130.0*; CRFBP-R2 block: -0.1; MEKK2wt confirm: 103.0; MEKK2mut confirm: -6.0; MEKK3-MEK5 inh: 101.0

Results for COc1cc(O)c(C(CCN2CCOCC2)c2cc(OC)c(OC)c(OC)c2)c(OC)c1 (stereo not given) ?
CRFR2-BP ag: 3.3; ABCB6 inh MLPCN: 101.0; MEKK2mut PB1 HTS: 3.0; MEKK2wt PB1 HTS: 142.0*; MEKK3 PB1 HTS: 119.0; CRFBP-R2 block: -2.6; MEKK2wt confirm: 98.0; MEKK2mut confirm: -8.0; MEKK3-MEK5 inh: 97.0

Results for Cc1cccc(NC(=O)COC(=O)Cc2cccc(C(F)(F)F)c2)c1C ?
CRFR2-BP ag: -0.1; ABCB6 inh MLPCN: 93.0; MEKK2mut PB1 HTS: 1.0; MEKK2wt PB1 HTS: 117.0; MEKK3 PB1 HTS: 145.0*; CRFBP-R2 block: 1.6; MEKK2wt confirm: 103.0; MEKK2mut confirm: 8.0; MEKK3-MEK5 inh: 103.0

What do the screens show for `O=c1[nH]c2ccc(NC(=S)NCCc3ccccc3)cc2[nH]1`?
CRFR2-BP ag: 0.6; ABCB6 inh MLPCN: 92.0; MEKK2mut PB1 HTS: -13.0; MEKK2wt PB1 HTS: 44.0*[inhibitor]; MEKK3 PB1 HTS: 41.0*[inhibitor]; CRFBP-R2 block: 13.8; MEKK2wt confirm: 96.0; MEKK2mut confirm: 3.0; MEKK3-MEK5 inh: 101.0

How did CC(C)Oc1cccc(C(=O)C2CCCN(Cc3cccn3-c3ccccn3)C2)c1 (stereo not given) do in these assays?
CRFR2-BP ag: 0.6; ABCB6 inh MLPCN: 94.0; MEKK2mut PB1 HTS: 35.0; MEKK2wt PB1 HTS: 174.0*; MEKK3 PB1 HTS: 107.0; CRFBP-R2 block: 3.9; MEKK2wt confirm: 115.0; MEKK2mut confirm: 7.0; MEKK3-MEK5 inh: 106.0

How did CC(C)c1ccc(C2/C(=C(/O)c3ccc(F)cc3)C(=O)C(=O)N2CCCN2CCOCC2)cc1 (stereo not given) do in these assays?
CRFR2-BP ag: 2.3; ABCB6 inh MLPCN: 102.0; MEKK2mut PB1 HTS: 5.0; MEKK2wt PB1 HTS: 104.0; MEKK3 PB1 HTS: 108.0; CRFBP-R2 block: -6.5

How did CCCn1c2ccccc2c2cnn(CC(=O)NCCCN3CCN(c4ccccc4)CC3)c(=O)c21 do in these assays?
CRFR2-BP ag: -0.5; ABCB6 inh MLPCN: 98.0; MEKK2mut PB1 HTS: 1.0; MEKK2wt PB1 HTS: 106.0; MEKK3 PB1 HTS: 100.0; CRFBP-R2 block: 2.0

How did COC(=O)c1ccc(C2c3c(oc4ccc(Cl)cc4c3=O)C(=O)N2CCN2CCOCC2)cc1 (stereo not given) do in these assays?
CRFR2-BP ag: 0.3; ABCB6 inh MLPCN: 106.0; MEKK2mut PB1 HTS: 28.0; MEKK2wt PB1 HTS: 128.0; MEKK3 PB1 HTS: 131.0*; CRFBP-R2 block: 15.9; MEKK2wt confirm: 99.0; MEKK2mut confirm: 3.0; MEKK3-MEK5 inh: 102.0

What do the screens show for `Cc1ccccc1NC(=S)c1nc2ccccc2[nH]1`?
CRFR2-BP ag: -1.5; ABCB6 inh MLPCN: 96.0; MEKK2mut PB1 HTS: -1.0; MEKK2wt PB1 HTS: 98.0; MEKK3 PB1 HTS: 96.0; CRFBP-R2 block: -0.3

Results for Cc1cc(NS(=O)(=O)c2cccs2)no1 ?
CRFR2-BP ag: -0.2; ABCB6 inh MLPCN: 97.0; MEKK2mut PB1 HTS: -18.0; MEKK2wt PB1 HTS: 2.0*[inhibitor]; MEKK3 PB1 HTS: 2.0*[inhibitor]; CRFBP-R2 block: 18.6; MEKK2wt confirm: 98.0; MEKK2mut confirm: -1.0; MEKK3-MEK5 inh: 98.0

What do the screens show for `Nn1cnnc1N/N=C\c1ccc(-c2ccccc2[N+](=O)[O-])o1`?
CRFR2-BP ag: -1.7; ABCB6 inh MLPCN: 91.0; MEKK2mut PB1 HTS: 0.0; MEKK2wt PB1 HTS: 106.0; MEKK3 PB1 HTS: 156.0*; CRFBP-R2 block: 20.3; MEKK2wt confirm: 97.0; MEKK2mut confirm: -1.0; MEKK3-MEK5 inh: 101.0

How did CCn1c(CNC(=O)c2cccs2)nnc1SCC(=O)Nc1ccc(Cl)cc1 do in these assays?
CRFR2-BP ag: -0.1; ABCB6 inh MLPCN: 93.0; MEKK2mut PB1 HTS: 0.0; MEKK2wt PB1 HTS: 110.0; MEKK3 PB1 HTS: 128.0*; CRFBP-R2 block: -24.6; MEKK2wt confirm: 97.0; MEKK2mut confirm: -5.0; MEKK3-MEK5 inh: 95.0

How did O=C(NNc1ccccc1[N+](=O)[O-])Nc1cccc(Cl)c1 do in these assays?
CRFR2-BP ag: -0.4; ABCB6 inh MLPCN: 100.0; MEKK2mut PB1 HTS: -2.0; MEKK2wt PB1 HTS: 98.0; MEKK3 PB1 HTS: 101.0; CRFBP-R2 block: 7.0
